# Results as given in PubChem BioAssay.
# Values without a mark were called inactive. A call without a number means that no potency is given here. For part of these data: Potency and affinity values are given separately. Activity calls are given as the source filed them. Unless noted, the rule behind the calls is not given here.
# Experiments:
# [1] = antimalarial activity against Dd2 strain (AID 2302;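 active = growth inhibition above 50% at the single 2 µM test dose, taken to imply half-maximal potency below 2 µM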); details: P. falciparum Dd2 in RBCs, LDH growth readout, 72 h; at 2 µM; stronger effect = higher value
# [2] = human hepatoma cell viability loss – ATP luminescence, cytotoxicity control for P. falciparum antimalarial project, primary screen (AID 2303;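 active = inhibition above 50%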); details: HepG2 viability, 24-48 h, at 10 µM, stronger effect = higher value
# [3] = target: L-lactate dehydrogenase (Plasmodium falciparum (isolate CDC / Honduras)) (UniProt Q27743); experiment: PfLDH activity inhibition – cell lysate, 3D7 strain, counter-screen for P. falciparum growth inhibition project (AID 2304); details: P. falciparum 3D7 crude extract, LDH APAD/NBT absorbance; at 2 µM; stronger effect = higher value
# [4] = inhibition of 3D7 malaria parasite growth – strain 3D7 (AID 2306); details: P. falciparum 3D7 erythrocytic growth, LDH absorbance, 72 h; at 2 µM; stronger effect = higher value
# [5] = target: Calcium-dependent protein kinase 1 (Plasmodium falciparum (isolate 3D7)) (UniProt P62344); experiment: PfCDPK1 kinase inhibitors, biochemical, TCAMS library (AID 1159585; cut-off not given, nearly all actives have IC50 up to about 0.98 µM;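 note: inhibitors leave more ATP so luminescence rises with inhibition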); details: recombinant PfCDPK1, Kinase-Glo ATP depletion luminescence
# [6] = target: Plasmodium falciparum protein kinase 6 (PK6, PF3D7_1337100) (UniProt Q8IDW1); experiment: PfPK6 kinase inhibitors, biochemical, TCAMS library (AID 1159586); details: recombinant PfPK6, Kinase-Glo ATP depletion luminescence
# [7] = target: Protein kinase 7 (PK7), Plasmodium falciparum 3D7 (PF3D7_0213400) (UniProt Q7YTF7); experiment: inhibition of Plasmodium PK7 catalytic activity – biochemical, TCAMS antimalarial set, Kinase-Glo luminescence (AID 1159587); details: recombinant PfPK7, Kinase-Glo ATP depletion luminescence
# [8] = target: Calcium-dependent protein kinase 4 (Plasmodium falciparum (isolate 3D7)) (UniProt Q8IBS5); experiment: PfCDPK4 kinase inhibitors, biochemical, TCAMS library (AID 1159588; cut-off not given, nearly all actives have IC50 up to about 0.91 µM); details: recombinant PfCDPK4, Kinase-Glo ATP depletion luminescence
# Calcium-dependent protein kinase 4 (Plasmodium falciparum (isolate 3D7)), sequence (Q8IBS5 whole entry, looked up): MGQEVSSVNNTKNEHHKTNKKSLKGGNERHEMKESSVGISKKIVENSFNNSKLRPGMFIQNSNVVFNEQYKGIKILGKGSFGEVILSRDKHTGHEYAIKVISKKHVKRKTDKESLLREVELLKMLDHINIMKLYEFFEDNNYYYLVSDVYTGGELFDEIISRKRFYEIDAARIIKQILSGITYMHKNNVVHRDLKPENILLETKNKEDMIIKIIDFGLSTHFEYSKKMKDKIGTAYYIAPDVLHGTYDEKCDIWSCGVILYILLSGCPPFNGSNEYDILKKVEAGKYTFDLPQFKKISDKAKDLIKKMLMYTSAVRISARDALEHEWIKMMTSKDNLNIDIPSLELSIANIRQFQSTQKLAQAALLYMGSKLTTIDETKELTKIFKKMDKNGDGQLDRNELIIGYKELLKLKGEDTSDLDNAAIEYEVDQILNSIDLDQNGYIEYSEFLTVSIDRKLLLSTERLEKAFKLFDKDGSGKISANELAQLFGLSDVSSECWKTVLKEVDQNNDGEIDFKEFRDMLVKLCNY
# Protein kinase 7 (PK7), Plasmodium falciparum 3D7 (PF3D7_0213400), sequence (Q7YTF7 1-343): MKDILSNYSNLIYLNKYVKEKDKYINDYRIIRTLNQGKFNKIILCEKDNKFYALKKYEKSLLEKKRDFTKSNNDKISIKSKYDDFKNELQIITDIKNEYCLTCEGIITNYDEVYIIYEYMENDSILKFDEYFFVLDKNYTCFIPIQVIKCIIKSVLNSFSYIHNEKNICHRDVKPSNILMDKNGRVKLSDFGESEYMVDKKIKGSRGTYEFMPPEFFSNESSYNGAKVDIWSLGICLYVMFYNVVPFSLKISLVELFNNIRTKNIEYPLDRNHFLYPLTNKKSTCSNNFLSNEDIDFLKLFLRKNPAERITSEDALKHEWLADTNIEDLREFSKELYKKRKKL
# Plasmodium falciparum protein kinase 6 (PK6, PF3D7_1337100), sequence (Q8IDW1 1-305): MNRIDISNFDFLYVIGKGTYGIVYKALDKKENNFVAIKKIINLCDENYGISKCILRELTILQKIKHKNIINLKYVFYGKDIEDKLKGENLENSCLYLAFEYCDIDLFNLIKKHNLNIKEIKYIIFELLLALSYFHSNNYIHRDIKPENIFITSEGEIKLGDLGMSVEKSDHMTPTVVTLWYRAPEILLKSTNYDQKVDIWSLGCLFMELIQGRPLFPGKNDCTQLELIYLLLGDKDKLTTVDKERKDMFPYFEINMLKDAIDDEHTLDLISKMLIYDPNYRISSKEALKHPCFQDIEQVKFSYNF
# L-lactate dehydrogenase (Plasmodium falciparum (isolate CDC / Honduras)), sequence (Q27743 whole entry, looked up): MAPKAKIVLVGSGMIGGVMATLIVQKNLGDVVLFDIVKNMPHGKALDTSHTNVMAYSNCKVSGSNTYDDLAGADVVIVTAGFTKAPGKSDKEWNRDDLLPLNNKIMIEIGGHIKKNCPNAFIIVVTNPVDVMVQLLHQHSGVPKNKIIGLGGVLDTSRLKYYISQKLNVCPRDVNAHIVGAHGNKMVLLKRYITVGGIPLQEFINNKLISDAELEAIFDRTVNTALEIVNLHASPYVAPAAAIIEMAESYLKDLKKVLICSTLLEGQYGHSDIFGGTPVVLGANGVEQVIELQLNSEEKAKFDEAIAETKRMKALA
# Calcium-dependent protein kinase 1 (Plasmodium falciparum (isolate 3D7)), sequence (P62344 whole entry, looked up): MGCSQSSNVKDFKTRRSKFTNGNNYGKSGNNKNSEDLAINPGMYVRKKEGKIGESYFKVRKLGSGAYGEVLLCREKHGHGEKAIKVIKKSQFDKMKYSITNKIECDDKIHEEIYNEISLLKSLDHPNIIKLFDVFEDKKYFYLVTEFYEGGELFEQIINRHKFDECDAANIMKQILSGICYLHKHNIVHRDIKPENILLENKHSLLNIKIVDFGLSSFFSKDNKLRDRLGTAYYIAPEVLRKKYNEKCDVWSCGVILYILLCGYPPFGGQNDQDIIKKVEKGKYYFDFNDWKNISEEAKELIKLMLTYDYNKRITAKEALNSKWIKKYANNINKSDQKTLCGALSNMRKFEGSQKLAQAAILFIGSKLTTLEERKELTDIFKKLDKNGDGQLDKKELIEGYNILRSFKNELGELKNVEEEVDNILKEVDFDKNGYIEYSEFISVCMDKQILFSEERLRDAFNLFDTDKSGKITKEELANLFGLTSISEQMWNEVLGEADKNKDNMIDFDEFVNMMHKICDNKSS
SMILES,growth inhibition [1],inhibition [2],inhibition [3],growth inhibition [4],outcome [5],outcome [6],outcome [7],outcome [8]
O=C(NC(=S)Nc1cc(C(F)(F)F)cc(C(F)(F)F)c1)c1ccc(Cl)cc1,99% (active),31%,0%,96% (active),inactive,inactive,inactive,inactive
COc1cc(-c2cc3cc(Cl)c(Cl)cc3[nH]2)ccc1C(=O)NCCC1CCCN1C (configuration not stated),41%,20%,-5%,91% (active),inactive,inactive,inactive,inactive
COc1ccc(CNCCc2cccs2)cc1-c1ccc(S(=O)(=O)NCCN2CCCC2)s1,21%,41%,2%,99% (active),inactive,inactive,inactive,inactive
Cc1cccc2[nH]c(-c3ccc(-c4cccc(CN5CCCC5CN)c4)cc3)nc12 (configuration not stated),32%,7%,3%,91% (active),inactive,inactive,inactive,inactive
c1cc(CNCC2CCN(CC3CCCCC3)CC2)cc(-n2ccnc2)c1,99% (active),18%,-1%,102% (active),inactive,inactive,inactive,inactive
O=c1[nH]c2ccc(Nc3nccc(NCCc4ccccc4)n3)cc2[nH]1,6%,-1%,3%,101% (active),inactive,inactive,inactive,inactive
Cc1ccccc1CNc1noc(-c2sccc2Br)n1,88% (active),-2%,-3%,99% (active),inactive,inactive,inactive,inactive
COc1cc(NC2=C(c3ccccc3)C(=O)c3ccccc32)ccn1,96% (active),7%,4%,96% (active),inactive,inactive,inactive,inactive
O=C(/C=C/c1ccc(Cl)c(Cl)c1)NCCCCCN1CCCN(C(=O)Nc2ccc(Cl)cc2)CC1,-5%,21%,-5%,100% (active),inactive,inactive,inactive,inactive
COc1ccc(Cl)cc1NC(=O)C(C)N1CCN(S(=O)(=O)c2ccccc2F)CC1 (configuration not stated),66% (active),5%,4%,93% (active),inactive,inactive,inactive,inactive
Cn1nc(-c2ccc(CN[C@@H]3CCc4ccc(O)cc43)cc2)c2cnc(NC3CCCC3)nc21,8%,12%,0%,97% (active),inactive,inactive,inactive,inactive
Nc1nc(N)c2c(ccc3c2ccn3Cc2ccc(OCc3ccccc3)cc2)n1,1%,5%,-2%,98% (active),inactive,inactive,inactive,inactive
Cc1csc(-c2nonc2NC(=O)COc2ccccc2C(C)C)n1,85% (active),14%,-1%,90% (active),inactive,inactive,inactive,inactive
CC(C)c1ccc(C2CCN(CCCCNC(=O)c3ccc(NC(=O)c4ccc(C(F)(F)F)cc4)cc3)CC2)c(O)c1,100% (active),47%,7%,99% (active),inactive,inactive,inactive,inactive
COc1c(C2CCN(CCCCNC(=O)c3cc(-c4ccc(Cl)cc4)sc3C)CC2)ccc2c1CCCC2,65% (active),61% (active),2%,101% (active),inactive,inactive,inactive,inactive
Cc1cc(NC(=O)Nc2ccc(Oc3ccccc3)cc2)c2ccccc2n1,28%,2%,4%,91% (active),inactive,inactive,inactive,inactive
Cc1ccc(Nc2ccnc(Nc3ccc(C)c(F)c3)n2)cc1O,27%,4%,-4%,100% (active),inactive,inactive,inactive,inactive
Cc1c(Cn2nc(Cl)c(N3CCNCC3)cc2=O)cccc1NC(=O)Nc1ccc(-c2ccccc2)cc1,29%,96% (active),2%,80% (active),inactive,inactive,inactive,inactive
C[C@@H]1CN(c2ncc(-c3ccc(CNC4Cc5ccccc5C4)cc3)cn2)C[C@H](C)N1,78% (active),27%,-10%,85% (active),inactive,inactive,inactive,inactive
O=C(O)c1cc(OCC(O)COc2ccc(O)c(C(=O)O)c2)ccc1O,6%,9%,5%,99% (active),inactive,inactive,inactive,inactive

SMILES,growth inhibition [1],inhibition [2],inhibition [3],growth inhibition [4],outcome [5],outcome [6],outcome [7],outcome [8]
Cc1nc2c(s1)c(=O)cc(CCc1cccc(F)c1F)n2CC(=O)N(Cc1ccc(-c2ccc(C(F)(F)F)cc2)cc1)C1CCN(C(C)C)CC1,82% (active),98% (active),0%,100% (active),inactive,inactive,inactive,inactive
CS(=O)(=O)c1ccc(-c2nc(NCC3CCCCC3)cc(C(F)(F)F)n2)cc1,76% (active),-9%,2%,83% (active),inactive,inactive,inactive,inactive
NC(N)=Nc1nc(CCCCCCCCc2csc(N=C(N)N)n2)cs1,28%,27%,0%,100% (active),inactive,inactive,inactive,inactive
O=C(NC1CCCCC1)N(Cc1cccc(-c2ccc(CNCc3ccc4c(c3)OCO4)cc2)c1)C1CCN(Cc2ccccc2)CC1,59% (active),13%,-9%,92% (active),inactive,inactive,inactive,inactive
C=C[C@]1(C)C[C@@H](OC(=O)NC(=O)CCCS(=O)(=O)c2nnc(C)s2)[C@]2(C)[C@H](C)CC[C@]3(CCC(=O)[C@H]32)[C@@H](C)[C@@H]1O,97% (active),-9%,-7%,94% (active),inactive,inactive,inactive,inactive
COc1cc(Nc2ncc3c(C)nc(-c4cccc(Nc5ccc(CN6CCS(=O)(=O)CC6)cc5)c4)n3n2)cc(OC)c1OC,79% (active),2%,2%,90% (active),inactive,inactive,inactive,inactive
Cc1cc(Nc2ccc(Oc3ccc(Cl)cc3)cc2)nc(N)n1,71% (active),49%,7%,101% (active),inactive,inactive,inactive,inactive
CCNc1cc(C(=O)N[C@@H](Cc2ccccc2)[C@H](O)CN[C@H]2C[C@@H]3CC[C@H]2C3)cc(N2CCCCS2(=O)=O)c1,73% (active),-4%,1%,99% (active),inactive,inactive,inactive,inactive
CC(C)(C)OC(=O)n1cc(C2CCN(CCCC34CCCc5cccc(c53)NC4=O)CC2)c2ccncc21 (configuration not stated),-2%,20%,-5%,92% (active),inactive,inactive,inactive,inactive
COc1cc(C)nc2ccc(NC(=O)c3ccc(C(=O)Nc4ccc5nc(C)cc(OC)c5c4)cc3)cc12,72% (active),27%,-5%,96% (active),inactive,inactive,inactive,inactive
O=C(CSc1nc(-c2ccccc2Cl)ns1)Nc1ccc2c(c1)OCO2,77% (active),-8%,-5%,93% (active),inactive,inactive,inactive,inactive
CCCCCCNC(=O)C1Cc2c([nH]c3ccccc23)C2(CCN(CCc3ccccc3)CC2)N1 (configuration not stated),34%,41%,4%,96% (active),inactive,inactive,inactive,inactive
FC(F)(F)c1cccc(Nc2nc(-n3ccnc3)nc(-n3ccnc3)n2)c1,9%,5%,1%,97% (active),inactive,inactive,inactive,inactive
O=C(Cc1cnc[nH]1)Nc1cccc(-c2cccc(-c3nc4ccccc4[nH]3)c2)c1,60% (active),24%,-2%,97% (active),inactive,inactive,inactive,inactive
O=C(Nc1ccc(S(=O)(=O)N2CCCCC2)cc1)c1cc(-c2cc(Cl)ccc2O)n[nH]1,87% (active),36%,0%,97% (active),inactive,inactive,inactive,inactive
O=C(/C=C/c1ccc(Cl)c(Cl)c1)N1CCCC(CCCN2CCC(c3c[nH]c4ccccc34)CC2)C1 (configuration not stated),15%,30%,-1%,89% (active),inactive,inactive,inactive,inactive
CCCCCCOc1ccc(C(N)=NCc2ccccc2)c2c1CCCC2,35%,62% (active),-3%,96% (active),inactive,inactive,inactive,inactive
O=C(Nc1ccc(Cl)c(Cl)c1)Nc1ccc(F)c([N+](=O)[O-])c1,96% (active),49%,-3%,101% (active),inactive,inactive,inactive,inactive
N#Cc1cncc(-c2nc3c(N4CCN(c5cnccn5)CC4)cccc3n2CCNCc2ccccc2)c1,31%,0%,4%,99% (active),inactive,inactive,inactive,inactive
